# Screens as filed in PubChem.
# Compounds with a hit are over-represented: about 4.1% of the library has one in this group of screens.
# tim23-1 inh = growth inhibitors of tim23-1 mutant yeast, primary screen, luminescence, uHTS; S. cerevisiae tim23-1 growth, BacTiter-Glo luminescence, 24 h; inhibition, % at 20 µM; hit rate 1.3% among 330,000;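 active = growth inhibition of the mutant yeast at or above 50%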;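 also: temperature-sensitive mutant grown at 25 °C; plate controls were DMSO-treated mutant yeast for no effect and medium wells lacking yeast for full effect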
# TIM10 inh = growth inhibitors of isogenic TIM10 control yeast, primary screen, counter-screen for tim10-1 yeast inhibitor project, luminescence, uHTS | S. cerevisiae TIM10 strain growth, BacTiter-Glo luminescence, 24 h | inhibition, % at 10 µM | hit rate 1.4% among 330,000;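 active = inhibition of 40% or more at the single tested concentration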;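 also: wild-type TIM10 isogenic control strain grown at permissive 25 °C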
# tim10-1 inh = growth inhibitors of tim10-1 mutant yeast, primary screen, luminescence, uHTS; hit rate 2.2% among 330,000; inhibition, % at 20 µM; S. cerevisiae tim10-1 ts strain growth, BacTiter-Glo, 24 h;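 active = inhibition of at least 40%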;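 also: mutant grown at 25 °C; 0% = DMSO wells with yeast and 100% = wells holding no yeast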
# NALP3 yeast inh = NALP3 inflammasome inhibitors in reconstituted yeast, primary screen, luminescence, uHTS. AID 2825, 2010. hit rate 0.39% among 330,000. Yeast reconstituted NLRP3/ASC/caspase-1, beta-gal luminescence, 24 h. inhibition, % at 10 µM;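 active = inhibition of 50% or more; inactive = inhibition below 50%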;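 also: plate controls were induced DMSO wells for no effect and uninduced yeast grown without galactose for full effect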
# NALP1 yeast inh = NALP1 inflammasome inhibitors in reconstituted yeast, colorimetric, S. cerevisiae, triplicate retest; S. cerevisiae NALP1/ASC/caspase-1 growth, X-gal OD620, 72 h; inhibition, % at 10 µM; hit rate 0.61% among 280,000; in the data active = inhibition mostly above about 24%, no sharp cut-off; inactive = mostly below about 32%
# tim10 confirm = growth inhibitors of wild-type TIM10 yeast, confirmation, counter-screen for tim10-1 synthetic lethality project, single concentration, luminescence, S. cerevisiae; shares compounds with TIM10 inh; S. cerevisiae tim10 strain growth, BacTiter-Glo luminescence, 24 h; inhibition, % at 10 µM; hit rate 63% among 4,600;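 active = inhibition of yeast growth at or above a set limit in either of two replicates at 10 µM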;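 also: this counterscreen used the strain with wild-type TIM10; 0% = yeast with DMSO and 100% = medium wells lacking yeast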
# An asterisk follows results filed as active; · = no result given.
SMILES,tim23-1 inh,TIM10 inh,tim10-1 inh,NALP3 yeast inh,NALP1 yeast inh,tim10 confirm
C=CCOC(=O)C1=C(C)NC(=S)NC1c1cccs1 (stereo unspecified),10.6,12.6,15.8,9.3,19.8,·
O=C1c2ccccc2C(=O)C1c1ccc2ccccc2n1,26.1,57.6*,31.2,15.3,18.3,45.5*
O=[N+]([O-])c1ccc(N/N=C/c2cccnc2)cc1,15.2,41.8*,-53.9,-13.6,17.1,30.4
O=C(Nc1ccc2nc(-c3ccccc3)[nH]c2c1)c1ccco1,44.1,49.6*,4.5,16.7,35.5,24.8
CCOc1cccc2cc(C(=O)NCc3ccc(Cl)cc3)c(=N)oc12,9.6,11.3,16.5,0.3,19.4,·
O=C(/C=C/c1ccc(O)c(O)c1)c1ccccc1O,27.0,41.7*,33.0,13.5,-17.7,10.9
O=[N+]([O-])c1ccc(Sc2nc3ccccc3o2)c([N+](=O)[O-])c1,-183.4,47.0*,19.4,41.7,21.1,68.1*
COc1cc(N)ccc1NC(=O)c1cc2ccccc2o1,-11.3,7.7,-9.6,22.9,·,·
O=C(Cc1cccc(F)c1F)NC1CCCN(Cc2ccc(Cl)cc2)C1 (stereo unspecified),15.0,-6.0,4.7,24.3,-9.0,·
NC(N)=N/N=C/c1cccc(Cl)c1Cl,-2.5,16.3,3.2,17.7,29.9,·
CC(C)(C)n1nnnc1C(c1cccc(C#N)c1)N1CCCc2ccccc21 (stereo unspecified),37.1,43.0*,36.0,-3.2,16.8,25.4
Cc1ccsc1/C=N/Nc1nc2ccccc2s1,39.4,40.0*,13.0,11.5,-9.2,44.5*
O=C(Nc1cccc(NC(=O)c2cccs2)c1)c1ccc([N+](=O)[O-])o1,33.4,56.4*,35.3,0.8,·,62.4*
COc1ccc(/C=C(/C(=O)Nc2ccccc2C(=O)N2CCCC2)c2ccccc2)cc1,30.0,43.0*,33.8,-5.8,12.7,27.9
CC(=O)Nc1ccc2nc(NC(=O)c3cccs3)sc2c1,11.2,22.8,24.4,-0.8,·,·
CCNC(=O)COC(=O)c1cc(-c2ccc(OC)cc2)nc2ccccc12,42.2,19.7,17.9,25.8,1.6,·
O=C(Nc1nc2c(Cl)ccc(Cl)c2s1)C1CC1,29.6,35.2,39.9,8.4,-5.3,·
COc1ccc2c(c1)O[C@@H](c1ccc3c(c1)OCO3)[C@H](OC(=O)Nc1cc(OC)c(OC)c(OC)c1)C2=O,·,·,·,·,12.7,·
COC(=O)CCCCCN1C(=O)/C(=C\c2ccncc2)SC1=S,43.3,41.8*,13.4,6.8,-5.4,28.4*
O=C(COC(=O)Cc1ccsc1)Nc1ccc(Cl)c(S(=O)(=O)N2CCOCC2)c1,1.5,-9.2,8.2,4.2,25.8,·
c1ccc(-c2onc3cc4c(cc23)OCCO4)cc1,-3.2,44.0*,33.4,35.4,5.4,52.0*
O=C(Nc1ccc(Cl)c(Cl)c1)O/N=C/c1ccncc1,8.1,43.0*,28.6,5.5,9.6,-23.9
O=C(NCC(=O)N1CCN(Cc2ccc3c(c2)OCO3)CC1)c1ccccc1F,11.2,96.8*,-13.9,19.8,·,-11.4
c1ccc(-c2cncn2-c2ccccc2)cc1,-8.7,-20.7,6.3,19.1,·,·
Cc1ccc2c(c1)COc1c3ccc(C(=O)N[C@@H](C)CO)cc3nn1-2,22.6,12.0,15.0,11.5,7.5,·
SMILES,tim23-1 inh,TIM10 inh,tim10-1 inh,NALP3 yeast inh,NALP1 yeast inh,tim10 confirm
CCN(CC)CCN(C(=O)c1cc2c(ccc3ccccc32)oc1=O)c1nc2cc3c(cc2s1)OCCO3,30.5,50.0*,20.3,13.9,12.5,30.9
O=C(Nc1ccc(Cc2ccncc2)cc1)c1cccs1,33.6,41.3*,-0.6,-16.7,3.0,-4.7
CC(=O)NCC1=C(NC(C)=O)C2CC1C(C)(C)C2C (stereo unspecified),12.7,-0.2,6.3,8.7,-17.0,·
COc1ccccc1NC(=O)Nc1ccc(Cc2ccncc2)cc1,36.3,44.2*,32.4,10.1,-8.6,39.0*
Cc1ccc(/C=N/n2c(COc3ccccc3)n[nH]c2=S)s1,39.5,48.0*,39.0,30.2,-4.8,43.5*
Cc1ccc(CSc2nnc(-c3ccncc3)n2N)cc1,1.7,41.9*,-7.7,10.7,21.3,8.4
Cc1ccc(-n2nc3c(=O)n(CCCC(=O)NCc4ccccc4Cl)nc(C)c3c2C)cc1,27.5,5.8,39.9,8.2,18.2,·
CN(C(=O)c1cnc(N2CCN(c3ncccn3)CC2)c2ccccc12)c1ccc(Cl)cc1,10.9,51.6*,37.8,-0.6,12.9,27.5*
CC(C)c1ccc(NC(=O)CCc2ccccc2)cc1,27.8,2.9,26.0,10.1,26.9,·
CC(=O)c1cc(CN2CCN(Cc3ccccc3)C(CCO)C2)cs1 (stereo unspecified),10.8,-5.2,-6.2,13.6,2.1,·
Cc1cc(NC(=O)C2CCCCC2)ccc1NC(=O)c1ccccc1Cl,4.2,8.2,9.6,-2.0,27.1,·
CN(C)c1cnn(-c2ccccc2)c(=O)c1Cl,-3.8,1.1,-3.5,34.6,11.9,·
Cn1c(N2CCOCC2)nc2c1c(=O)n(Cc1ccc(Cl)cc1)c(=O)n2C,22.2,-26.0,-41.3,27.7,·,·
C#CCOCCOCCOCCNc1nc(N2CCN(C(=O)CCCCCCCCCCNC(=O)[C@@H](CCC(=O)O)n3cc(CCCCCN)nn3)CC2)nc(N2CCN(C(=O)CCCCCCCCCCNC(=O)[C@H](CCCCN)n3cc(C[C@@H](C)CC)nn3)CC2)n1,47.0,17.4,39.5,18.3,·,·
C=CCn1c(N)c(C(=O)Nc2ccc(C)c(C)c2)c2nc3ccccc3nc21,-30.2,15.2,16.3,-7.3,-1.8,·
Oc1c(C(Nc2ccccn2)c2cccnc2)cc(Cl)c2cccnc12 (stereo unspecified),49.0,33.3,19.9,31.5,22.3,·
COc1ccc(S(=O)(=O)NCC(=O)N(CC(=O)NCC2CCCO2)Cc2ccc(F)cc2)cc1 (stereo unspecified),4.0,-13.5,4.1,0.6,32.8,·
Cc1nn(-c2ccccc2)c(C)c1Cc1ccc(O)cc1,39.6,3.3,23.0,35.6,9.7,·
Cc1cc(Oc2nnnn2-c2ccccc2)ccc1Cl,38.6,40.3*,39.6,-15.6,15.0,29.8*
O=C(/C=C/c1ccc(Cl)cc1)NC(=S)Nc1ccccc1C(=O)O,41.0,42.9*,34.0,14.2,·,31.5*
Cc1cc2nc3c(=O)n(C4CCCCC4)c(=O)[nH]c3nc2cc1N,·,·,·,·,7.0,·
